Each structure is given as a SMILES string. The source made the active and inactive calls.

The subject of assay [1] is PRMT1 (protein arginine N-methyltransferase 1). Nature of the assay: PRMT1 binders on small-molecule microarrays, primary screen, biochemical, small-molecule microarray, 635 nm fluorescence (AID 1088).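 Also: binding of Prmt1 protein to compounds spotted on small-molecule microarray slides.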 The note with it: small-molecule microarray binding, higher = more signal.
Assay [2] is described as follows: yeast growth modulation, basal conditions, primary screen, YJM789 clinical isolate, OD600, 24 h (AID 1089).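 Also: growth of clinical yeast isolate S. cerevisiae YJM 789 seeded 1000 cells per well; test concentration not given here.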 Particulars: S. cerevisiae YJM789 growth, higher = more signal, called active from +8 up or from −8 down.
A short description of assay [3]: fission yeast growth modulation, primary screen, strain 972, OD600, 24 h, no modulator (AID 1090).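 Also: basal condition with compound alone and no growth modifier present; test concentration not given here.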 The note with it: S. pombe 972 growth, higher = more signal, called active from +8 up or from −8 down.
The nature of assay [4]: S. cerevisiae growth modulation with rapamycin, primary screen, strain BY4716, OD600, 96 h (AID 1091). Also: test concentration not given here. The note with it: higher = more signal, called active from +8 up or from −8 down.
Assay [5] concerns the target Torsin-1A-interacting protein 2 (Homo sapiens) (UniProt Q8NFQ8). Nature of the assay: LULL1 binders on small-molecule microarray, primary screen, cell lysate, human LULL1 lysate, 635/667 nm fluorescence (AID 1092).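 Also: probe is lysate of COS7 cells overexpressing human LULL1; score merges per-feature 667 nm fluorescence with signal-to-noise.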 The note with it: hLULL1 lysate binding, 635 nm fluorescence, higher = more signal.
The nature of assay [6]: E. coli growth modulation, two-sided OD650, primary screen, E. coli filamentation project, strain DRC41, 24 h (AID 1093).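 Also: MC1000 strain lacking acrAB efflux and sulA so SOS filamentation is blocked; test concentration not given here.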 The note with it: OD650, 24 h, higher = more signal, called active from +8 up or from −8 down.
Assay [7] in a line: small-molecule microarray binders of probe aLefty2, primary screen, biochemical, biotinylated probe, 635/667 nm fluorescence (AID 1094).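 Also: score merges spot fluorescence near 667 nm with spot signal-to-noise ratio.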 The note with it: higher = more signal.
In assay [8] the test system is Noggin (protein binding on small-molecule microarray). Nature of the assay: Noggin binders on small-molecule microarray, primary screen, biochemical, 635/667 nm fluorescence (AID 1095).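 Also: score merges 667 nm feature fluorescence with signal to noise over triplicate slides.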 Particulars: 635 nm fluorescence, higher = more signal.
The target in assay [9] is Neurogenic locus notch homolog protein 3 (Homo sapiens) (UniProt Q9UM47). Nature of the assay: NOTCH3 binders on small-molecule microarray, primary screen, biochemical, 635/667 nm fluorescence (AID 1096). The note with it: NOTCH3 binding, 635 nm fluorescence, higher = more signal.
A short description of assay [10]: small-molecule microarray binders of probe aEGFR, primary screen, biochemical, biotinylated probe, 635/667 nm fluorescence (AID 1097).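 Also: probe is a biotinylated anti-EGFR antibody binding compounds printed on slides; score combines fluorescence near 667 nm and signal to noise of each spot.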 Particulars: higher = more signal.
The test system of assay [11] is Plasmodium falciparum Sir2 (PF13_0152, Sir2A). The assay is described as follows: pfSir2 binders on small-molecule microarrays, primary screen, biochemical, small-molecule microarray, 635 nm fluorescence (AID 1098).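 Also: score merges spot fluorescence intensity with its signal-to-noise ratio.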 Particulars: small-molecule microarray binding, fluorescence 635 nm; higher = more signal.
A short description of assay [12]: small-molecule microarray binders of probe aDKK1, primary screen, biochemical, biotinylated probe, 635/667 nm fluorescence (AID 1099).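 Also: score merges 667nm spot fluorescence with signal to noise across triplicate slides; reference of the scale not given here.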 Particulars: higher = more signal.
A short description of assay [13]: small-molecule microarray binders of probe aCHRDL2, primary screen, biochemical, biotinylated probe, 635/667 nm fluorescence (AID 1100). Particulars: higher = more signal.
Assay [14] in a line: splicing luciferase reporter signal modulators, primary screen, spliceosome inhibition project, cell-based, HEK293, splice +/- reporter (AID 1101).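 Also: HEK293 cells carrying a splicing-competent luciferase reporter gene; test concentration not given here.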 The note with it: luminescence, 24 h, higher = more signal, called active from +8 up or from −8 down.
Assay [15] has as its target Fibroblast growth factor 10 (Homo sapiens) (UniProt O15520). Nature of the assay: FGF10 binders on small-molecule microarrays, primary screen, biochemical, small-molecule microarray, 635 nm fluorescence (AID 1102). The note with it: FGF10 binding, fluorescence 635 nm, higher = more signal.
In assay [16] the test system is glycogen synthase kinase-3 (GSK3A per assay name; protocol says GSK3B). Nature of the assay: GSK3 binders on small-molecule microarrays, primary screen, biochemical, small-molecule microarray, 635 nm fluorescence, GSK3A (AID 1103). Also: the record names both GSK3A and GSK3B. The note with it: small-molecule microarray binding, fluorescence 635 nm; higher = more signal.
Assay [17] concerns the target Epidermal growth factor receptor (Homo sapiens) (UniProt P00533). The assay is described as follows: EGFR binders on small-molecule microarrays, primary screen, biochemical, small-molecule microarray, 635 nm fluorescence (AID 1104).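 Also: score merges 667 nm emission intensity with spot signal to noise over triplicate slides.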 Particulars: EGFR binding, higher = more signal.
The target in assay [18] is Follistatin-related protein 3 (Homo sapiens) (UniProt O95633). The assay is described as follows: FSTL3 binders on small-molecule microarrays, primary screen, biochemical, small-molecule microarray, 635 nm fluorescence (AID 1105).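 Also: score merges emission near 667 nm and signal to noise per printed spot across three slides.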 The note with it: FSTL3 binding, higher = more signal.
Assay [19] deals with Dickkopf-related protein 1 (Homo sapiens) (UniProt O94907). The assay is described as follows: DKK1 binders on small-molecule microarrays, primary screen, biochemical, small-molecule microarray, 635 nm fluorescence scan (AID 1106).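 Also: score merges emission near 667 nm with signal to noise over three replicate slides.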 The note with it: DKK1 binding, higher = more signal.
Assay [20] has as its system Inhibin beta A chain (activin A). Nature of the assay: INHBA (activin A) binders on microarrays, primary screen, biochemical, small-molecule microarray, 635 nm fluorescence scan (AID 1107).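 Also: mouse activin A protein probed at 4.33 µg/mL on printed slides; score merges bound-protein fluorescence near 667 nm with spot signal-to-noise.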 Particulars: small-molecule microarray binding, higher = more signal.

Chain of Epidermal growth factor receptor (Homo sapiens) (P00533 whole entry, looked up): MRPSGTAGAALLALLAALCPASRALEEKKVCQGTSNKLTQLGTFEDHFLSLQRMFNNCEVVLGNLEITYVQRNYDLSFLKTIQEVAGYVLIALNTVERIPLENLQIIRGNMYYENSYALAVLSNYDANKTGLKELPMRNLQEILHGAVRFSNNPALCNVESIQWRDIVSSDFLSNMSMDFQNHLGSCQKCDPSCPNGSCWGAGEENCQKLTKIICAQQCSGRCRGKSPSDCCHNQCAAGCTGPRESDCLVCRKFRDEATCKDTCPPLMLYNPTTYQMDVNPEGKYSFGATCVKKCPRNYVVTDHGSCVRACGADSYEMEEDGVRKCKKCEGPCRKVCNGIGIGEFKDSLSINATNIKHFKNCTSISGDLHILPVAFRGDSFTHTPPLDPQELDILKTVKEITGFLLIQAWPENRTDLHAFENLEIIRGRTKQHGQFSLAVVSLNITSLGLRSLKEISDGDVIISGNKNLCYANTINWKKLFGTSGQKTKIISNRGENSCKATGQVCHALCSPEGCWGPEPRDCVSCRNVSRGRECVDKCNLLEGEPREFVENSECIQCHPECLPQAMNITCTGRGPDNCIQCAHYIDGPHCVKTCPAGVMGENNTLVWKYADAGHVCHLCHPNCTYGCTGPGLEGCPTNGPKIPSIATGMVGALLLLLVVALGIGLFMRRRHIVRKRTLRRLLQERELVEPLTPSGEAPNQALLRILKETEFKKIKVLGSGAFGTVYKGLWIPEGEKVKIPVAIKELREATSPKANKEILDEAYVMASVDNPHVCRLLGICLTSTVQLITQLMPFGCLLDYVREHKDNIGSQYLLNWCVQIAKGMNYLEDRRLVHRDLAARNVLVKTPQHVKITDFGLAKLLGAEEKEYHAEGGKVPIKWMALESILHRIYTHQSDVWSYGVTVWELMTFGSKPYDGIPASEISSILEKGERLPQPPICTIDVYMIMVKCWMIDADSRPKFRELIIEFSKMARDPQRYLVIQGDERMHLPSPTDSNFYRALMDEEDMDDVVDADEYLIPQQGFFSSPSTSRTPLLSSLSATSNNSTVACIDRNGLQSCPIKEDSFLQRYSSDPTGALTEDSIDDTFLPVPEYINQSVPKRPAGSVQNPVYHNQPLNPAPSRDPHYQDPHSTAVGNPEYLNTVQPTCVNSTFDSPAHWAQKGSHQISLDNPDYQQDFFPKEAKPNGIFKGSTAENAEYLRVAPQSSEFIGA
Chain of Dickkopf-related protein 1 (Homo sapiens) (O94907 whole entry, looked up): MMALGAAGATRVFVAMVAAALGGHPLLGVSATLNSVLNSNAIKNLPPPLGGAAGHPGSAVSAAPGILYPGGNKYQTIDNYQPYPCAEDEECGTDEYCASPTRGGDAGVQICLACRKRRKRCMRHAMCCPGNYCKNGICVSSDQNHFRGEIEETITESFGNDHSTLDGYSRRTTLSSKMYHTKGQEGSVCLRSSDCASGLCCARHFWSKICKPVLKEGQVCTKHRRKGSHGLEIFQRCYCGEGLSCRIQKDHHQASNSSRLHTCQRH
Chain of Follistatin-related protein 3 (Homo sapiens) (O95633 whole entry, looked up): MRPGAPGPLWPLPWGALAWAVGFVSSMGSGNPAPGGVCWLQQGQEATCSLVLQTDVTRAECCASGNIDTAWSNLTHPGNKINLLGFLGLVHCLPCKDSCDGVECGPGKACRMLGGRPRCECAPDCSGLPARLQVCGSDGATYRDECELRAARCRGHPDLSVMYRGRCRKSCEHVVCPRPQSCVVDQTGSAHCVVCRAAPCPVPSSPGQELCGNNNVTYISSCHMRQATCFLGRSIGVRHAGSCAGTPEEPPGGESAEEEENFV
Chain of Fibroblast growth factor 10 (Homo sapiens) (O15520 whole entry, looked up): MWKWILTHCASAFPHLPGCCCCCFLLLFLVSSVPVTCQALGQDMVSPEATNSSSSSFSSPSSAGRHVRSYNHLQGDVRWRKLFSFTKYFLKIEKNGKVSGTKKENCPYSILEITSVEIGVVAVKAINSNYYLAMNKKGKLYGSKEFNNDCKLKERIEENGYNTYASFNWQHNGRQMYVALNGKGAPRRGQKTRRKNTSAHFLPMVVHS
Chain of Torsin-1A-interacting protein 2 (Homo sapiens) (Q8NFQ8 whole entry, looked up): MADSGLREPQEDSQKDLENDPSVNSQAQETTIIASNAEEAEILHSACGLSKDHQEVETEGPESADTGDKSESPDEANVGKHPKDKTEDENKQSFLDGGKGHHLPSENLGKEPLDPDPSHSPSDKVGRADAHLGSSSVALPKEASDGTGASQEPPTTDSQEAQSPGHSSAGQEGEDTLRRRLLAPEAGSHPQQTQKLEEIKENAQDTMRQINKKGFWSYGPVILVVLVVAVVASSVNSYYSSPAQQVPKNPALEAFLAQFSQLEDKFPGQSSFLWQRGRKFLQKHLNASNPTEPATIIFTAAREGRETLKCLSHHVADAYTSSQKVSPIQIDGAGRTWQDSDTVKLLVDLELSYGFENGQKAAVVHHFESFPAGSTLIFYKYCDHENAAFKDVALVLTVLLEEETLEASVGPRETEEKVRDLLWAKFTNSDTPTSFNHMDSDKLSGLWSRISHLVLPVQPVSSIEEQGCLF
Chain of Neurogenic locus notch homolog protein 3 (Homo sapiens) (Q9UM47 whole entry, looked up): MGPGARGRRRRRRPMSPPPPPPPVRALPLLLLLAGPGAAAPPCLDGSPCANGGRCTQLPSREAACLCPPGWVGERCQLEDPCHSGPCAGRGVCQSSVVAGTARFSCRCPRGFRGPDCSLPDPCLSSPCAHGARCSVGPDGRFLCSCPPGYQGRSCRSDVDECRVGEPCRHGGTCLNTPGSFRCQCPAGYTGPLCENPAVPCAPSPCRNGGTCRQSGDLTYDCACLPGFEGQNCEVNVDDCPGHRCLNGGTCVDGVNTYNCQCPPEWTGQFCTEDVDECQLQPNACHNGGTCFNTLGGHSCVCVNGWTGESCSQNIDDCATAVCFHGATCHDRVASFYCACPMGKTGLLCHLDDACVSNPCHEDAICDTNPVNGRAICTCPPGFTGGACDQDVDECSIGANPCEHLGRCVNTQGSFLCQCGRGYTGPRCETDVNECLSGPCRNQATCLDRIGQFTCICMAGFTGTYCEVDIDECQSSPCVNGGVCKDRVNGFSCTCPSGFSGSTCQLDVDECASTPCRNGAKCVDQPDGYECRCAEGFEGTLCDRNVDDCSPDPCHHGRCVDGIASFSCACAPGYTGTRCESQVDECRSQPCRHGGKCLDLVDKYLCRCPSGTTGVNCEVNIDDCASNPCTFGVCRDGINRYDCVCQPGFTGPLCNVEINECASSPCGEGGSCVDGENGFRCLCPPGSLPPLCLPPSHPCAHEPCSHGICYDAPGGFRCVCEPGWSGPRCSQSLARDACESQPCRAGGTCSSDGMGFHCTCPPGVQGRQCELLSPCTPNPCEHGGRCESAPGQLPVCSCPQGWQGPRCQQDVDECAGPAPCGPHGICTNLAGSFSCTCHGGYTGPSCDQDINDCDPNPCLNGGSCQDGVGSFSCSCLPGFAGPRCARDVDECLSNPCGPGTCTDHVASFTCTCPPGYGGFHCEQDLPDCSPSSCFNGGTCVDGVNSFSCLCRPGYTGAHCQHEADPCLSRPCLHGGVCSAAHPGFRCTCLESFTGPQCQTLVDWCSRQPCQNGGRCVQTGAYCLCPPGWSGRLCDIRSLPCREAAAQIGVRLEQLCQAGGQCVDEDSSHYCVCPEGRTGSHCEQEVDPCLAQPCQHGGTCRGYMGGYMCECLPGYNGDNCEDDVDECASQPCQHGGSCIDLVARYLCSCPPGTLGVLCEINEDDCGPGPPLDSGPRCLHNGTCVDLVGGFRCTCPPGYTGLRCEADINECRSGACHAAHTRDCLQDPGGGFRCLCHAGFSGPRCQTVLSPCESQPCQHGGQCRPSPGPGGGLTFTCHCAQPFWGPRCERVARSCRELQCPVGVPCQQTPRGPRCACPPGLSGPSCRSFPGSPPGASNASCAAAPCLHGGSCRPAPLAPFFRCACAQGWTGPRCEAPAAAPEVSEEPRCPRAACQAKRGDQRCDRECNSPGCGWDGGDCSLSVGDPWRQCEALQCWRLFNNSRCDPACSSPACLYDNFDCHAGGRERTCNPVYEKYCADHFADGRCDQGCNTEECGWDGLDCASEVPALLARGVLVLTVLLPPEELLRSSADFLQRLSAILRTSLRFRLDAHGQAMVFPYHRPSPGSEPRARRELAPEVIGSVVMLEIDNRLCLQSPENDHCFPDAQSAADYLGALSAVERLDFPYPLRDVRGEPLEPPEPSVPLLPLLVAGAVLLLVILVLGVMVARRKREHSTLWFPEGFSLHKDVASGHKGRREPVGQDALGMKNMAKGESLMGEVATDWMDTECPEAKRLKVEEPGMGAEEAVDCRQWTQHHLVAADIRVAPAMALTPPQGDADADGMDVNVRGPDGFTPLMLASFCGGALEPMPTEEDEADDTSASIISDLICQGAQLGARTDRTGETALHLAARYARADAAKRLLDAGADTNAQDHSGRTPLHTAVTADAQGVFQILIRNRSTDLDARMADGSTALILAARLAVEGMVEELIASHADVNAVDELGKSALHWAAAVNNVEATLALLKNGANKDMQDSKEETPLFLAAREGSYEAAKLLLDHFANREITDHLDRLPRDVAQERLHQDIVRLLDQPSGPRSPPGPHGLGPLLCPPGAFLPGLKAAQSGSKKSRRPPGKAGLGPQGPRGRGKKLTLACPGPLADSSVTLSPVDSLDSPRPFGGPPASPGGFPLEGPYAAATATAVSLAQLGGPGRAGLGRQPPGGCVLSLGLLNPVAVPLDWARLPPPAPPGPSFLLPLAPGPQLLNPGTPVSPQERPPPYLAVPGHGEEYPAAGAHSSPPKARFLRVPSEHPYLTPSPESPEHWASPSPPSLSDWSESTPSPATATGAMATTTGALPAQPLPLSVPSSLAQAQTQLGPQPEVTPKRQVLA

Regarding `C=CCC(OC(C)=O)[C@@H]1[C@@H](N(Cc2cc3ccccc3o2)C(=O)c2cccc3ccccc23)c2cc(OCCCO)ccc2N1C(=O)Cc1ccc(OC)cc1` (stereo not given in full), the composite z-score in [1] was 0.21; in [5], 1.33; in assay [7], -0.0745; in assay [8] it was 0.342; in assay [9] it was -0.351; in assay [10] it was -0.0967. Also, the composite z-score in assay [11] worked out at 0.495; in assay [12] it was 0.136; in [13], 0.0527; in assay [15], 0.568; in [16] it was 0.12; in assay [17] it was 0.24. In addition, the results for the composite z-score in assay [18], in [19] and in assay [20] were 0.579, 0.429 and 1.2, respectively. For the same molecule, the z-score is -0.0559 (inactive) in assay [2]; -0.28 (inactive) in [3]; 0.351 (inactive) in assay [4]; -0.829 (inactive) in [6]; -1.04 (inactive) in [14].

For `O=C(N1CCCCC1)[C@]1(CCS(=O)(=O)c2ccccc2)N=C(c2ccc(OCCCO)cc2)O[C@@H]1c1ccccc1`, the composite z-score in assay [1] worked out at 1.56; in assay [5], 2.4; in [7], 0.568; in assay [8], 0.115; in [9] it was 1.11; in [10], 0.244. Further, the composite z-score in [11] was 1.26; in assay [12] it was 1.02; in [13], 1.08; in [15] it was 0.997; in [16], 1.31; in assay [17] it was -0.0354. For the same molecule, the composite z-score in assay [18] is 0.536; in assay [19], -0.142; in [20], 1.29. The z-score in assay [2] was -0.503 (inactive); in assay [3] it was -0.282 (inactive); in assay [4], 5.25 (inactive); in [6], -0.643 (inactive); in [14], 0.25 (inactive).

As for `COCCOC(=O)N1C(=O)[C@@]2(c3cc(C#Cc4ccc(OC)cc4)ccc31)[C@H](c1ccc(O)cc1)N1[C@H](c3ccccc3)[C@H](c3ccccc3)OC(=O)[C@H]1[C@@H]2C(=O)N1CCN(c2ncccn2)CC1`, the composite z-score was determined as 1.52 in [1]; 2.44 in assay [5]; 0.047 in assay [7]; 0.52 in assay [8]; 0.258 in [9]; 0.0746 in assay [10]. The composite z-score in assay [11] is 0.408; in assay [12] it was -0.544; in assay [13], 0.245; in [15] it was 0.735; in assay [16], -0.0597; in [17] it was 0.375. Moreover, the composite z-score amounted to 0.85 in assay [18], 0.355 in [19] and 0.349 in assay [20]. Further, the z-score is 1.56 (inactive) in [2]; 1.16 (inactive) in assay [3]; 2.83 (inactive) in assay [4]; 1.15 (inactive) in [6]; 0.477 (inactive) in assay [14].

On to `CN1C(=O)C2C=CC(C(O)C=Cc3ccc([N+](=O)[O-])cc3)N(N3CCCCC3)C2C1=O` (stereo not given), for which the composite z-score in assay [1] amounted to 1.09; in assay [5] it was 2.79; in assay [7] it was 0.859; in [8], 0.38; in [9], 1.06; in assay [10] it was 0.789. In addition, the composite z-score in assay [11] came to 1.38; in [12], 1.6; in assay [13], 1.34; in assay [15] it was 0.928; in [16], 1.28; in assay [17], 0.726. Besides, the figures for the composite z-score in [18], in assay [19] and in assay [20] were 1.1, 0.256 and 1.35, respectively. Moreover, the z-score was -0.704 (inactive) in [2]; -7.07 (inactive) in assay [3]; -0.476 (inactive) in [4]; -1.33 (inactive) in assay [6]; 1.47 (inactive) in assay [14].

As to `CCCNC(=O)[C@@]1(C)c2ccccc2C(=O)N(Cc2cc(F)cc(C(F)(F)F)c2)[C@H]1c1ccc(CO)cc1`, the composite z-score in [1] is 0.136; in assay [5], 2.08; in assay [7], -0.174; in assay [8], 0.0391; in assay [9], -0.131; in assay [10], -0.194. The composite z-score in assay [11] was 1.25; in [12], 0.0202; in assay [13], 0.995; in [15], -1.02; in assay [16], -0.552; in [17], -0.668. Also, the composite z-score in [18] is -0.286; in [19] it was -1.44; in assay [20], -0.496. Also, the z-score is -1.34 (inactive) in assay [2]; -0.974 (inactive) in [3]; -1.24 (inactive) in assay [4]; 0.423 (inactive) in assay [6]; -0.377 (inactive) in assay [14].
